Laboratory results published in PubChem BioAssay (NCATS).
Values without a mark were called inactive. Calls come from the whole dose curve; as a rule, active = well fitted curve in the direction sought with a large enough effect; inconclusive = small, poorly fitted or top-dose-only effect, or effect the other way, or another doubt; inactive = no such curve, though single readings can be large or run the other way.

Assay: Inducers of the Endoplasmic Reticulum Stress Response (ERSR) in human glioma: Validation (AID 504836); note: 0% is about no effect
Conditions: human glioma cells, ER stress response reporter; series mostly up to 38.3 µM; activation: at the top concentration
Summary of the method: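 Stably transfected U87-MG glioma cells carrying a GRP78-based luciferase sensor; 16 h compound incubation. Luminescence end-point read 10 min after Bright-Glo addition at room temperature.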

Structure (SMILES)	activation
O=c1[nH]cc(F)c(=O)[nH]1	-4.66%
COc1ccccc1OCC(O)CN1CCN(CC(=O)Nc2c(C)cccc2C)CC1 (stereo not given)	1.07%
CCCNC(=O)NS(=O)(=O)c1ccc(Cl)cc1	-3.76%
OCCN1CCN(CCCN2c3ccccc3Sc3ccc(Cl)cc32)CC1	-1.56%
CC(=O)[C@]1(O)Cc2c(O)c3c(c(O)c2[C@@H](O[C@H]2C[C@H](N)[C@H](O)[C@H](C)O2)C1)C(=O)c1ccccc1C3=O	-7.63%
CNC1(C)C2CCC(C2)C1(C)C (stereo not given)	-2.89%
CN(C)CCOC(C)(c1ccccc1)c1ccccn1 (stereo not given)	-1.27%
O=C(CCCN1CCC(O)(c2ccc(Cl)cc2)CC1)c1ccc(F)cc1	1.14%
Cc1ccc(S(=O)(=O)NC(=O)NN2CCCCCC2)cc1	-3.97%
CC1(C)NC(=O)N(c2ccc([N+](=O)[O-])c(C(F)(F)F)c2)C1=O	-5.72%
CC(=O)N[C@@H](CS)C(=O)O	-1.17%
CN(C)CCCN1c2ccccc2CCc2ccc(Cl)cc21	-1.42%
O=C1CCc2cc(OCCCCc3nnnn3C3CCCCC3)ccc2N1	-0.449%
Nc1nc2c(ncn2COC(CO)CO)c(=O)[nH]1	-2.41%
CC(C)(C(=O)O)c1ccc(C(O)CCCN2CCC(C(O)(c3ccccc3)c3ccccc3)CC2)cc1 (stereo not given)	-0.403%
O=C1N=C(O)CN1/N=C/c1ccc(-c2ccc([N+](=O)[O-])cc2)o1	0.223%
CC[N+](C)(C)c1cccc(O)c1	-2.23%
NNc1nncc2ccccc12	-2.43%

Structure (SMILES)	activation
NNCCc1ccccc1	-0.057%
CC(C)[N+](C)(CCOC(=O)C1c2ccccc2Oc2ccccc21)C(C)C	-1.89%
NC12CC3CC(CC(C3)C1)C2	-0.889%
CN1CCN(C2=Nc3cc(Cl)ccc3Nc3ccccc32)CC1	-0.248%
COC(=O)Nc1nc2ccc(C(=O)c3cccs3)cc2[nH]1	-2.66%
CC(C)NCC(O)COc1ccc(CCOCC2CC2)cc1 (stereo not given)	-0.458%
CN1CCN(CCCN2c3ccccc3Sc3ccc(Cl)cc32)CC1	-1.93%
CC(=O)Nc1nnc(S(N)(=O)=O)s1	-2.47%
CCCN(CCC)CCc1cccc2c1CC(=O)N2	-0.323%
CC#C[C@]1(O)CC[C@H]2[C@@H]3CCC4=CC(=O)CCC4=C3[C@@H](c3ccc(N(C)C)cc3)C[C@@]21C	-0.257%
CC/C(=C(\c1ccccc1)c1ccc(OCCN(C)C)cc1)c1ccccc1	-1.38%
Nc1nc2c(ncn2COCCO)c(=O)[nH]1	-1.22%
Cc1cnc(C(=O)NCCc2ccc(S(=O)(=O)NC(=O)NC3CCCCC3)cc2)cn1	-3.64%
CN(C)CCC=C1c2ccccc2C=Cc2ccccc21	-3.4%
CN(C)[C@@H]1C(=O)C(C(N)=O)=C(O)[C@@]2(O)C(=O)C3=C(O)c4c(O)ccc(Cl)c4[C@@H](O)[C@H]3C[C@@H]12	-0.308%
CN(C)c1nc(N(C)C)nc(N(C)C)n1	2.76%
CCN(CC)CCCC(C)Nc1ccnc2cc(Cl)ccc12 (stereo not given)	-1.94%
